# From PubChem BioAssay (EPA / NIEHS)
# Inconclusive results are not listed. Some compounds were tested as several samples or in several runs, with calls that do not always agree. Active and inactive are the calls of the source. The calls were made as follows, unless noted: active = hit-call score of the fitted dose curve at least 0.9, where 1 is the maximum; inactive = score below 0.9.
# Tests used:
# [1] = CCTE_Mundy_HCI_Cortical_NOG_NeuriteCount: CCTE's Neurite Outgrowth Assay in rat cortical cells for Neurite Count, Mundy Lab (AID 2284212);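 also: cells fixed about two days after chemical exposure began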
# Summary of the method: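 Neurite number per cell from high-content imaging of betaIII-tubulin immunostaining, with Hoechst nuclear counterstain.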
# [2] = CCTE_Mundy_HCI_Cortical_Synap_Neur_Matur_NeuriteLength: CCTE's Synaptogenesis and Neurite Maturation Assay in rat cortical cells for Neurite Length, Mundy Lab (AID 2284214)
# Summary of the method: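 Neurite length in rat primary cortical cultures is imaged after MAP2, synaptophysin and Hoechst staining. Dosing starts DIV 7, ending DIV 12; DMSO serves as negative control and baseline.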
# [3] = CCTE_Mundy_HCI_Cortical_Synap_Neur_Matur_SynapseCount: CCTE's Synaptogenesis and Neurite Maturation Assay in rat cortical cells for Synapse Count, Mundy Lab (AID 2284218)
# Summary of the method: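 Synapse count per neuron is measured in rat cortical neurons exposed to chemicals between DIV 7 and DIV 12, with glial growth arrested by AraC at DIV 5. Synaptophysin and MAP2 staining is imaged automatically; activity is fitted relative to DMSO.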
# [4] = CCTE_Mundy_HCI_hN2_NOG_NeuriteCount: CCTE's Neurite Outgrowth Assay in human hN2 cells for Neurite Count, Mundy Lab (AID 2284219; active = hit-call score of the fitted dose curve at least 0.9, where 1 is the maximum)
# Summary of the method: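 In this morphology assay, hNP1-derived neurons received test chemical 2 h post-plating and were fixed two days later in warm paraformaldehyde/sucrose containing Hoechst 33342. Neurites, labelled by rabbit anti-βIII-tubulin (1:800) and Alexa Fluor-488 (1:500), were counted automatically.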
# [5] = CCTE_Mundy_HCI_hN2_NOG_NeuriteLength: CCTE's Neurite Outgrowth Assay in human hN2 cells for Neurite Length, Mundy Lab (AID 2284220; active = hit-call score of the fitted dose curve at least 0.9, where 1 is the maximum)
# Summary of the method: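 Plate hNP1-derived neurons, then add chemical 2 h later as a 1/10 dilution. Stain with anti-βIII-tubulin then Alexa Fluor-488 secondary, and image automatically to measure neurite length.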
# [6] = CCTE_Mundy_HCI_hN2_NOG_NeuronCount: CCTE's Neurite Outgrowth Assay in human hN2 cells for Neuron Count, Mundy Lab (AID 2284221; active = hit-call score of the fitted dose curve at least 0.9, where 1 is the maximum)
# Summary of the method: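 Read-out is the number of betaIII-tubulin-positive neurons imaged by automated high-content analysis, with DMSO as negative control.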
# [7] = CCTE_Mundy_HCI_Cortical_Synap_Neur_Matur_NeuriteCount: CCTE's Synaptogenesis and Neurite Maturation Assay in rat cortical cells for Neurite Count, Mundy Lab (AID 2284222);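 as to outcome: exposure from day 7 to day 12 in vitro with readout at day 12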
# Summary of the method: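 Rat cortical neurons, 96-well; AraC DIV 5; chemical + media change DIV 7; end DIV 12. Fix PFA/Hoechst, anti-MAP2 + anti-synaptophysin IF. HCI neurite count vs DMSO baseline.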
# [8] = CCTE_Mundy_HCI_Cortical_Synap_Neur_Matur_CellBodySpotCount: CCTE's Synaptogenesis and Neurite Maturation Assay in rat cortical cells for Cell Body Spot Count, Mundy Lab (AID 2284223)
# Summary of the method: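 Chemicals were applied to AraC-treated rat primary cortical cells at DIV 7 and measured at DIV 12. Fixed cells were labelled for MAP2, synaptophysin and nuclei, and high-content imaging gave cell body synaptophysin spot counts per neuron relative to DMSO.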
# [9] = CCTE_Mundy_HCI_hNP1_Pro_ResponderAvgInten: CCTE's Proliferation Assay in human neuroprogenitor cells, Mundy Lab (AID 2284224; active = hit-call score of the fitted dose curve at least 0.9, where 1 is the maximum;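 also: human neural progenitor cells hNP1 derived from WA09 embryonic stem cells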)
# Summary of the method: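 Proliferation was scored as BrdU labelling intensity in human neural progenitors derived from WA09 embryonic cells, measured 26.25 hours after chemical dosing. Activity was fitted relative to DMSO.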
# [10] = UKN4_HCS_LUHMES_cell_viability: Viability Assessment in the University of Konstanz (UKN) Leist Lab Neurite Outgrowth Assay in human LUHMES cells (UKN4) (AID 2284232)
# Summary of the method: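 Human dopaminergic-model LUHMES neurons were exposed to chemicals for 24 h after a 2-day differentiation. Viability was scored by imaging Hoechst H-33342 staining, with activity fitted in both directions relative to DMSO controls.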
# [11] = UKN2_HCS_IMR90_cell_viability: Viability Assessment in the University of Konstanz (UKN) Leist Lab Neural Crest Cell Migration Assay in human induced IMR90 Pluripotent Stem Cells (UKN2) (AID 2284233);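 also: viability of neural crest cells differentiated from IMR90 iPSC measured by calcein-AM fluorescence imaging; cells exposed to compound for 24 h after a 24 h migration phase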
# Summary of the method: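 Human IMR90-derived neural crest cells were allowed to migrate for 24 h into a cell-free zone, then exposed to test chemicals for 24 h. Calcein-AM and Hoechst staining with high-content imaging gave viability, analysed against DMSO baseline.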
# [12] = BSK_BT_PBMCCytotoxicity: PBMC Cytotoxicity Assessment in the BioMAP Diversity Plus: BT Assay (AID 2284225); settings: primary human B cells with PBMC;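 also: PBMC viability measured by Alamar Blue dye reduction fluorescence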
# Summary of the method: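 75,000 cells/well; cpd 1 h → SEB + TSST-1 (20 ng/mL final each) → 90 h → Alamar Blue 6 h → fluor. 546/580 nm. DMSO = neg. control/baseline.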
# [13] = read-out: Secreted IgG (sIgG), gene 3500; test: BSK_BT_sIgG: BioMAP Diversity Plus: BT Assay for Secreted IgG (sIgG) Biomarker Activity (AID 2284226); settings: primary human B cells with PBMC
# Summary of the method: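 Secreted IgG from a human primary B cell–PBMC co-culture was measured by ELISA 24 hours after dosing, with DMSO defining baseline activity.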
# [14] = BSK_BT_Bcell_Proliferation: Viability Assessment in the BioMAP Diversity Plus: BT Assay for B cell Proliferation (AID 2284227); settings: primary human B cells with PBMC
# Summary of the method: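 Human B cell/PBMC co-culture; test chemical added; 72 h; TCA fix (10%), 0.1% SRB stain, A560 for total protein as a proliferation read-out; positive-direction fit vs DMSO baseline.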
# [15] = read-out: Interleukin 6 (IL6), IL6 (gene 3569); test: BSK_BT_xIL6: BioMAP Diversity Plus: BT Assay for Interleukin 6 (IL6) Biomarker Activity (AID 2284228); settings: primary human B cells with PBMC
# Summary of the method: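 IL-6 secretion measured (Luminex xMAP) in human primary B cell + PBMC co-culture at 24 h of chemical exposure; DMSO served as negative control and activity baseline, with curves fitted for increase.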
# [16] = read-out: Interleukin 17A (IL17A), IL17A (gene 3605); test: BSK_BT_xIL17A: BioMAP Diversity Plus: BT Assay for Interleukin 17A (IL17A) Biomarker Activity (AID 2284229); settings: primary human B cells with PBMC
# Summary of the method: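 Human primary B cells plus PBMC, treated 24 h with chemicals; supernatant IL-17A quantified on Luminex xMAP beads. Gain of signal over DMSO control scored as activity.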
# [17] = read-out: Tumor necrosis factor (Homo sapiens) (UniProt P01375); test: BSK_BT_xTNFa: BioMAP Diversity Plus: BT Assay for Tumor necrosis factor alpha (TNF-alpha) Biomarker Activity (AID 2284230); settings: primary human B cells with PBMC
# Summary of the method: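 Read-out: Luminex xMAP quantitation of secreted TNF-alpha from a B cell/PBMC co-culture 24 h after compound addition. Signal analysed relative to DMSO vehicle, positive fitting direction.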
# [18] = read-out: Vascular cell adhesion molecule 1 (VCAM1), VCAM1 (gene 7412); test: BSK_MyoF_VCAM1: BioMAP Diversity Plus: MyoF Assay for Vascular cell adhesion molecule 1 (VCAM1) Biomarker Activity (AID 2284231); settings: primary human lung fibroblasts
# Summary of the method: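 VCAM-1 levels, lung fibroblasts, ELISA, 24 h exposure, increase scored relative to DMSO.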
# [19] = TAMU_PeakParms_SingleDonor1434_Chronotropy: Texas A&M University (TAMU) 1.5-hr Human Induced Pluripotent Stem Cell (iPSC)-derived Cardiomyocytes Calcium (Ca+2) Flux Assay for Cardiotoxicity: Chronotropy (changes in peak frequency) (AID 2284217); settings: actives raise or lower the signal
# Summary of the method: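 Beat rate, as mean Ca2+-flux peak frequency, was read from donor 1434 iPSC cardiomyocytes 90 min after exposure to 0.2–100 uM test chemical (0.5% DMSO). Wells that stopped beating were excluded; EC05 from bidirectional DMSO-referenced fitting.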
# [20] = TAMU_HCS_1.5hr_SingleDonor1434_Cytotoxicity: Cytotoxicity Assessment using High-content Screening (HCS) Fluorescent Imaging for the Texas A&M University (TAMU) 1.5-hr Human Induced Pluripotent Stem Cell (iPSC)-derived Cardiotoxicity Assay (AID 2284234; active = hit-call score of the fitted dose curve at least 0.9, where 1 is the maximum)
# Summary of the method: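 Human iPSC-derived cardiomyocytes dosed at 0.2, 1, 10, 100 uM final (0.5% DMSO) for 90 min at 37 C. Hoechst 33342-stained nuclei counted by 10x high-content imaging; POD is EC10, a 10% drop in total cell count versus DMSO.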
# Tumor necrosis factor (Homo sapiens), sequence (P01375 whole entry, looked up): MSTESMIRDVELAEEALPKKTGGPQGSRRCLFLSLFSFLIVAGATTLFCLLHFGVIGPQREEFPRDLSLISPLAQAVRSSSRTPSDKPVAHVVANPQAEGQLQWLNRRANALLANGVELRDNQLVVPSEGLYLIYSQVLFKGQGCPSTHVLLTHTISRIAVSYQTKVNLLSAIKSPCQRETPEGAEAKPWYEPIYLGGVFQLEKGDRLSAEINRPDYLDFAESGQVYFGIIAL
smiles,measurement,setting,value
CCOP(=O)(OCC)Oc1nc(Cl)c(Cl)cc1Cl,outcome,[1],inactive
same,AC50,[2],16.2 µM (active)
same,outcome,[2],inactive
same,outcome,[3],inactive
same,AC50,[4],50 µM (active)
same,AC50,[5],38.4 µM (active)
same,AC50,[6],50 µM (active)
same,outcome,[7],inactive
same,outcome,[8],inactive
same,AC50,[9],73.7 µM (active)
same,outcome,[9],inactive
same,AC50,[10],65.1 µM (active)
same,AC50,[11],3.19 µM (active)
COC(=O)N(C(=O)N1CO[C@@]2(C(=O)OC)Cc3cc(Cl)ccc3C2=N1)c1ccc(OC(F)(F)F)cc1,outcome,[1],inactive
same,outcome,[2],inactive
same,outcome,[3],inactive
same,outcome,[7],inactive
same,outcome,[8],inactive
same,outcome,[9],inactive
same,AC50,[11],33.1 µM (active)
CN/C(=N\[N+](=O)[O-])NCc1cnc(Cl)s1,outcome,[1],inactive
same,outcome,[2],inactive
same,outcome,[3],inactive
same,outcome,[7],inactive
same,outcome,[8],inactive
CS(=O)(=O)c1cc(C(F)(F)F)ccc1C(=O)c1cnoc1C1CC1,outcome,[1],inactive
same,outcome,[2],inactive
same,outcome,[3],inactive
same,outcome,[7],inactive
same,outcome,[8],inactive
same,outcome,[9],inactive
same,outcome,[11],inactive
COCC(C)N(C(=O)CCl)c1c(C)csc1C (configuration not stated),outcome,[12],inactive
same,AC50,[13],13.5 µM (active)
same,outcome,[14],inactive
same,outcome,[15],inactive
same,AC50,[16],20 µM (active)
same,outcome,[17],inactive
same,AC50,[18],20 µM (active)
O=C(Nc1ccccc1-c1ccc(Cl)cc1)c1cccnc1Cl,outcome,[1],inactive
same,outcome,[2],inactive
same,outcome,[3],inactive
same,outcome,[7],inactive
same,outcome,[8],inactive
same,outcome,[9],inactive
same,outcome,[11],inactive
N#CN=C1SCCN1Cc1ccc(Cl)nc1,outcome,[1],inactive
same,outcome,[2],inactive
same,outcome,[3],inactive
same,outcome,[7],inactive
same,outcome,[8],inactive
same,outcome,[9],inactive
CC1(C)C(C=C(Cl)Cl)C1C(=O)OC(C#N)c1cccc(Oc2ccccc2)c1 (configuration not stated),outcome,[1],inactive
same,outcome,[2],inactive
same,outcome,[3],inactive
same,outcome,[7],inactive
same,outcome,[8],inactive
COP(=O)(OC)O/C(C)=C/C(=O)N(C)C,outcome,[1],inactive
same,outcome,[2],inactive
same,outcome,[3],inactive
same,outcome,[7],inactive
same,outcome,[8],inactive
same,outcome,[9],inactive
CO/N=C(/C1=NOCCO1)c1ccccc1Oc1ncnc(Oc2ccccc2Cl)c1F,AC50,[1],3.51 µM (active)
same,AC50,[2],4.34 µM (active)
same,AC50,[3],2.75 µM (active)
same,AC50,[7],3.45 µM (active)
same,AC50,[8],3.26 µM (active)
same,outcome,[9],inactive
same,outcome,[11],inactive
CNC(=O)Oc1cccc2ccccc12,outcome,[1],inactive
same,outcome,[19],inactive
same,outcome,[3],inactive
same,outcome,[7],inactive
same,outcome,[8],inactive
same,outcome,[20],inactive
CCNC(=O)NC(=O)C(C#N)=NOC,outcome,[1],inactive
same,outcome,[2],inactive
same,AC50,[3],0.0179 µM (active)
same,outcome,[7],inactive
same,outcome,[8],inactive
COP(=S)(OC)SCn1nnc2ccccc2c1=O,outcome,[1],inactive
same,outcome,[2],inactive
same,outcome,[3],inactive
same,outcome,[7],inactive
same,outcome,[8],inactive
same,outcome,[10],inactive
same,AC50,[11],32.2 µM (active)
CC(C)(C)C(=O)C(Oc1ccc(Cl)cc1)n1cncn1 (configuration not stated),outcome,[1],inactive
same,AC50,[2],7.05 µM (active)
same,AC50,[3],6.09 µM (active)
same,AC50,[7],12.8 µM (active)
same,outcome,[8],inactive
same,outcome,[11],inactive
Cc1c(COC(=O)[C@@H]2[C@H](/C=C(\Cl)C(F)(F)F)C2(C)C)cccc1-c1ccccc1,AC50,[1],27.8 µM (active)
same,AC50,[2],3.7 µM (active)
same,AC50,[3],3.14 µM (active)
same,AC50,[7],5.03 µM (active)
same,AC50,[8],3.12 µM (active)
same,AC50,[9],3.68 µM (active)
same,outcome,[11],inactive
CS(=O)(=O)c1ccc(C(=O)C2C(=O)CCCC2=O)c([N+](=O)[O-])c1,outcome,[1],inactive
same,outcome,[2],inactive
same,outcome,[3],inactive
same,outcome,[7],inactive
same,outcome,[8],inactive
same,outcome,[11],inactive
CCCCC(C#N)(Cn1cncn1)c1ccc(Cl)cc1 (configuration not stated),outcome,[19],inactive
C=C(C)CN(CC)c1c([N+](=O)[O-])cc(C(F)(F)F)cc1[N+](=O)[O-],AC50,[1],65.1 µM (active)
same,AC50,[2],5.64 µM (active)
same,AC50,[3],4.72 µM (active)
same,AC50,[7],7.75 µM (active)
same,AC50,[8],5.33 µM (active)
same,AC50,[9],19 µM (active)
same,AC50,[11],121 µM (active)
CCN(CC)c1nc(C)cc(OP(=S)(OC)OC)n1,AC50,[1],79.4 µM (active)
same,AC50,[2],78.6 µM (active)
same,outcome,[3],inactive
same,AC50,[4],72.4 µM (active)
same,AC50,[5],60.7 µM (active)
same,AC50,[6],50 µM (active)
same,outcome,[7],inactive
same,outcome,[8],inactive
same,AC50,[9],89.2 µM (active)
CCSC(=O)N1CCCCCC1,outcome,[1],inactive
same,outcome,[2],inactive
same,outcome,[3],inactive
same,outcome,[7],inactive
same,outcome,[8],inactive
same,outcome,[11],inactive
O=C1C2CC=CCC2C(=O)N1SC(Cl)(Cl)Cl (configuration not stated),outcome,[19],inactive
same,AC50,[20],84.7 µM (active)
